# Measured values reported in PMC11062922 (Nature Chemical Biology, 2023).
# Read-outs that look alike come from different tables or passages of the source.
# How the values were obtained:
# ACVR1B = conditions: read-out: apparent Kd, n = 1
# AURKB = conditions: read-out: apparent Kd, n = 1
# [1] = compound concentrations:100 nM and 1000 nM (sheet 'Lestaurtinib' of Supplementary Table 1),run:Lestaurtinib_02339_R1,Plate:MR001
# [2] = compound concentrations:100 nM and 1000 nM (sheet 'Lestaurtinib' of Supplementary Table 1),run:Lestaurtinib_02364_R2,Plate:MR002
# [3] = compound concentrations:100 nM and 1000 nM (sheet 'Lestaurtinib' of Supplementary Table 1),run:Lestaurtinib_02364_R3,Plate:MR002
# [4] = compound concentrations:100 nM and 1000 nM (sheet 'Lestaurtinib' of Supplementary Table 1),run:Lestaurtinib_02367_R2,Plate:MR003
# [5] = compound concentrations:100 nM and 1000 nM (sheet 'Lestaurtinib' of Supplementary Table 1),run:Lestaurtinib_02381_R1,Plate:MR004
# [6] = compound concentrations:100 nM and 1000 nM (sheet 'Lestaurtinib' of Supplementary Table 1),run:Lestaurtinib_02437_R3,Plate:MR007
substance,measurement,setting,value
Lestaurtinib,potency estimated from few doses,ACVR1B; [1],730 nM
same,potency estimated from few doses,ACVR1B; [2],951 nM
same,potency estimated from few doses,ACVR1B; [3],661 nM
same,potency estimated from few doses,"ACVR1B; compound concentrations:100 nM and 1000 nM (sheet 'Lestaurtinib' of Supplementary Table 1),run:Lestaurtinib_02367_R1,Plate:MR003",671 nM
same,potency estimated from few doses,ACVR1B; [4],684 nM
same,potency estimated from few doses,"ACVR1B; compound concentrations:100 nM and 1000 nM (sheet 'Lestaurtinib' of Supplementary Table 1),run:Lestaurtinib_02367_R3,Plate:MR003",783 nM
same,potency estimated from few doses,ACVR1B; [5],694 nM
same,potency estimated from few doses,"ACVR1B; compound concentrations:100 nM and 1000 nM (sheet 'Lestaurtinib' of Supplementary Table 1),run:Lestaurtinib_02381_R3,Plate:MR004",515 nM
same,potency estimated from few doses,"ACVR1B; compound concentrations:100 nM and 1000 nM (sheet 'Lestaurtinib' of Supplementary Table 1),run:Lestaurtinib_02422_R2,Plate:MR006",951 nM
same,potency estimated from few doses,"ACVR1B; compound concentrations:100 nM and 1000 nM (sheet 'Lestaurtinib' of Supplementary Table 1),run:Lestaurtinib_02437_R1,Plate:MR007",592 nM
same,potency estimated from few doses,ACVR1B; [6],740 nM
same,potency estimated from few doses,"ACVR1B; compound concentrations:100 nM and 1000 nM (sheet 'Lestaurtinib' of Supplementary Table 1),run:Lestaurtinib_02438_R1,Plate:MR008",415 nM
same,potency estimated from few doses,"ACVR1B; compound concentrations:100 nM and 1000 nM (sheet 'Lestaurtinib' of Supplementary Table 1),run:Lestaurtinib_02443_R2,Plate:MR009",855 nM
same,potency estimated from few doses,"ACVR1B; compound concentrations:100 nM and 1000 nM (sheet 'Lestaurtinib' of Supplementary Table 1),run:Lestaurtinib_02443_R3,Plate:MR009",487 nM
same,potency estimated from few doses,"ACVR1B; compound concentrations:100 nM and 1000 nM (sheet 'Lestaurtinib' of Supplementary Table 1),run:Lestaurtinib_02473_R1,Plate:MR010",479 nM
same,potency estimated from few doses,"ACVR1B; compound concentrations:100 nM and 1000 nM (sheet 'Lestaurtinib' of Supplementary Table 1),run:Lestaurtinib_02473_R2,Plate:MR010",674 nM
same,potency estimated from few doses,"ACVR1B; compound concentrations:100 nM and 1000 nM (sheet 'Lestaurtinib' of Supplementary Table 1),run:Lestaurtinib_02482_R1,Plate:MR011",665 nM
same,potency estimated from few doses,"ACVR1B; compound concentrations:100 nM and 1000 nM (sheet 'Lestaurtinib' of Supplementary Table 1),run:Lestaurtinib_02487_R1,Plate:MR012",741 nM
same,potency estimated from few doses,"ACVR1B; compound concentrations:100 nM and 1000 nM (sheet 'Lestaurtinib' of Supplementary Table 1),run:Lestaurtinib_02487_R2,Plate:MR012",754 nM
same,potency estimated from few doses,"ACVR1B; compound concentrations:100 nM and 1000 nM (sheet 'Lestaurtinib' of Supplementary Table 1),run:Lestaurtinib_02487_R3,Plate:MR012",549 nM
same,potency estimated from few doses,"ACVR1B; compound concentrations:100 nM and 1000 nM (sheet 'Lestaurtinib' of Supplementary Table 1),run:Lestaurtinib_02496_R2,Plate:MR013",776 nM
same,potency estimated from few doses,"ACVR1B; compound concentrations:100 nM and 1000 nM (sheet 'Lestaurtinib' of Supplementary Table 1),run:Lestaurtinib_02496_R3,Plate:MR013",965 nM
same,potency estimated from few doses,"ACVR1B; compound concentrations:100 nM and 1000 nM (sheet 'Lestaurtinib' of Supplementary Table 1),run:Lestaurtinib_02566_R1,Plate:MR014",386 nM
same,potency estimated from few doses,"ACVR1B; compound concentrations:100 nM and 1000 nM (sheet 'Lestaurtinib' of Supplementary Table 1),run:Lestaurtinib_02566_R3,Plate:MR014",479 nM
same,potency estimated from few doses,"ACVR1B; compound concentrations:100 nM and 1000 nM (sheet 'Lestaurtinib' of Supplementary Table 1),run:Lestaurtinib_02577_R3,Plate:MR016",422 nM
same,potency estimated from few doses,"ACVR1B; compound concentrations:100 nM and 1000 nM (sheet 'Lestaurtinib' of Supplementary Table 1),run:Lestaurtinib_02584_R1,Plate:MR017",545 nM
same,potency estimated from few doses,"ACVR1B; compound concentrations:100 nM and 1000 nM (sheet 'Lestaurtinib' of Supplementary Table 1),run:Lestaurtinib_02584_R2,Plate:MR017",970 nM
same,potency estimated from few doses,"ACVR1B; compound concentrations:100 nM and 1000 nM (sheet 'Lestaurtinib' of Supplementary Table 1),run:Lestaurtinib_02584_R3,Plate:MR017",748 nM
same,potency estimated from few doses,"ACVR1B; compound concentrations:100 nM and 1000 nM (sheet 'Lestaurtinib' of Supplementary Table 1),run:Lestaurtinib_02601_R1,Plate:MR018",559 nM
same,potency estimated from few doses,"ACVR1B; compound concentrations:100 nM and 1000 nM (sheet 'Lestaurtinib' of Supplementary Table 1),run:Lestaurtinib_02601_R3,Plate:MR018",707 nM
same,potency estimated from few doses,"ACVR1B; compound concentrations:100 nM and 1000 nM (sheet 'Lestaurtinib' of Supplementary Table 1),run:Lestaurtinib_02606_R1,Plate:MR019",628 nM
same,potency estimated from few doses,"ACVR1B; compound concentrations:100 nM and 1000 nM (sheet 'Lestaurtinib' of Supplementary Table 1),run:Lestaurtinib_02606_R3,Plate:MR019",836 nM
same,potency estimated from few doses,"ACVR1B; compound concentrations:100 nM and 1000 nM (sheet 'Lestaurtinib' of Supplementary Table 1),run:Lestaurtinib_02624_R1,Plate:MR020",613 nM
same,potency estimated from few doses,"ACVR1B; compound concentrations:100 nM and 1000 nM (sheet 'Lestaurtinib' of Supplementary Table 1),run:Lestaurtinib_02624_R3,Plate:MR020",724 nM
same,potency estimated from few doses,"ACVR1B; compound concentrations:100 nM and 1000 nM (sheet 'Lestaurtinib' of Supplementary Table 1),run:Lestaurtinib_02724_R1,Plate:MR021",624 nM
same,potency estimated from few doses,"ACVR1B; compound concentrations:100 nM and 1000 nM (sheet 'Lestaurtinib' of Supplementary Table 1),run:Lestaurtinib_02724_R2,Plate:MR021",755 nM
same,potency estimated from few doses,"ACVR1B; compound concentrations:100 nM and 1000 nM (sheet 'Lestaurtinib' of Supplementary Table 1),run:Lestaurtinib_02741_R3,Plate:MR023",712 nM
same,potency estimated from few doses,"ACVR1B; compound concentrations:100 nM and 1000 nM (sheet 'Lestaurtinib' of Supplementary Table 1),run:Lestaurtinib_02748_R1,Plate:MR024",417 nM
same,potency estimated from few doses,"ACVR1B; compound concentrations:100 nM and 1000 nM (sheet 'Lestaurtinib' of Supplementary Table 1),run:Lestaurtinib_02748_R2,Plate:MR024",745 nM
same,potency estimated from few doses,"ACVR1B; compound concentrations:100 nM and 1000 nM (sheet 'Lestaurtinib' of Supplementary Table 1),run:Lestaurtinib_02752_R3,Plate:MR025",724 nM
same,potency estimated from few doses,"ACVR1B; compound concentrations:100 nM and 1000 nM (sheet 'Lestaurtinib' of Supplementary Table 1),run:Lestaurtinib_02765_R1,Plate:MR026",811 nM
same,potency estimated from few doses,"ACVR1B; compound concentrations:100 nM and 1000 nM (sheet 'Lestaurtinib' of Supplementary Table 1),run:Lestaurtinib_02765_R2,Plate:MR026",488 nM
same,potency estimated from few doses,"ACVR1B; compound concentrations:100 nM and 1000 nM (sheet 'Lestaurtinib' of Supplementary Table 1),run:Lestaurtinib_02766_R3,Plate:MR027",495 nM
same,potency estimated from few doses,"ACVR1B; compound concentrations:100 nM and 1000 nM (sheet 'Lestaurtinib' of Supplementary Table 1),run:Lestaurtinib_02768_R2,Plate:MR028",577 nM
same,potency estimated from few doses,"ACVR1B; compound concentrations:100 nM and 1000 nM (sheet 'Lestaurtinib' of Supplementary Table 1),run:Lestaurtinib_02768_R3,Plate:MR028",533 nM
same,potency estimated from few doses,"ACVR1B; compound concentrations:100 nM and 1000 nM (sheet 'Lestaurtinib' of Supplementary Table 1),run:Lestaurtinib_02795_R1,Plate:MR022",857 nM
same,potency estimated from few doses,"ACVR1B; compound concentrations:100 nM and 1000 nM (sheet 'Lestaurtinib' of Supplementary Table 1),run:Lestaurtinib_02795_R2,Plate:MR022",563 nM
same,potency estimated from few doses,"ACVR1B; compound concentrations:100 nM and 1000 nM (sheet 'Lestaurtinib' of Supplementary Table 1),run:Lestaurtinib_02795_R3,Plate:MR022",806 nM
same,potency estimated from few doses,"ACVR1B; compound concentrations:100 nM and 1000 nM (sheet 'Lestaurtinib' of Supplementary Table 1),run:Lestaurtinib_02802_R1,Plate:MR029",480 nM
same,potency estimated from few doses,"ACVR1B; compound concentrations:100 nM and 1000 nM (sheet 'Lestaurtinib' of Supplementary Table 1),run:Lestaurtinib_02802_R2,Plate:MR029",584 nM
same,potency estimated from few doses,"ACVR1B; compound concentrations:100 nM and 1000 nM (sheet 'Lestaurtinib' of Supplementary Table 1),run:Lestaurtinib_02802_R3,Plate:MR029",656 nM
same,potency estimated from few doses,"ACVR1B; compound concentrations:100 nM and 1000 nM (sheet 'Lestaurtinib' of Supplementary Table 1),run:Lestaurtinib_02896_R1,Plate:MR030",549 nM
same,potency estimated from few doses,"ACVR1B; compound concentrations:100 nM and 1000 nM (sheet 'Lestaurtinib' of Supplementary Table 1),run:Lestaurtinib_02896_R3,Plate:MR030",494 nM
same,potency estimated from few doses,"ACVR1B; compound concentrations:100 nM and 1000 nM (sheet 'Lestaurtinib' of Supplementary Table 1),run:Lestaurtinib_03172_R1,Plate:MR031",377 nM
same,potency estimated from few doses,"ACVR1B; compound concentrations:100 nM and 1000 nM (sheet 'Lestaurtinib' of Supplementary Table 1),run:Lestaurtinib_03172_R2,Plate:MR031",568 nM
same,potency estimated from few doses,"ACVR1B; compound concentrations:100 nM and 1000 nM (sheet 'Lestaurtinib' of Supplementary Table 1),run:Lestaurtinib_03172_R3,Plate:MR031",598 nM
same,potency estimated from few doses,"ACVR1B; compound concentrations:100 nM and 1000 nM (sheet 'Lestaurtinib' of Supplementary Table 1),run:Lestaurtinib_03252_R2,Plate:MR032",547 nM
same,potency estimated from few doses,"ACVR1B; compound concentrations:100 nM and 1000 nM (sheet 'Lestaurtinib' of Supplementary Table 1),run:Lestaurtinib_03260_R2,Plate:MR033",551 nM
same,potency estimated from few doses,"ACVR1B; compound concentrations:100 nM and 1000 nM (sheet 'Lestaurtinib' of Supplementary Table 1),run:Lestaurtinib_03260_R3,Plate:MR033",778 nM
same,potency estimated from few doses,AURKB; [1],261 nM
same,potency estimated from few doses,"AURKB; compound concentrations:100 nM and 1000 nM (sheet 'Lestaurtinib' of Supplementary Table 1),run:Lestaurtinib_02339_R2,Plate:MR001",143 nM
same,potency estimated from few doses,"AURKB; compound concentrations:100 nM and 1000 nM (sheet 'Lestaurtinib' of Supplementary Table 1),run:Lestaurtinib_02364_R1,Plate:MR002",260 nM
same,potency estimated from few doses,AURKB; [2],159 nM
same,potency estimated from few doses,AURKB; [3],220 nM
same,potency estimated from few doses,AURKB; [4],304 nM
same,potency estimated from few doses,AURKB; [5],278 nM
same,potency estimated from few doses,"AURKB; compound concentrations:100 nM and 1000 nM (sheet 'Lestaurtinib' of Supplementary Table 1),run:Lestaurtinib_02381_R2,Plate:MR004",232 nM
same,potency estimated from few doses,"AURKB; compound concentrations:100 nM and 1000 nM (sheet 'Lestaurtinib' of Supplementary Table 1),run:Lestaurtinib_02407_R2,Plate:MR005",132 nM
same,potency estimated from few doses,"AURKB; compound concentrations:100 nM and 1000 nM (sheet 'Lestaurtinib' of Supplementary Table 1),run:Lestaurtinib_02407_R3,Plate:MR005",268 nM
same,potency estimated from few doses,"AURKB; compound concentrations:100 nM and 1000 nM (sheet 'Lestaurtinib' of Supplementary Table 1),run:Lestaurtinib_02422_R1,Plate:MR006",157 nM
same,potency estimated from few doses,AURKB; [6],26.5 nM
same,potency estimated from few doses,"AURKB; compound concentrations:100 nM and 1000 nM (sheet 'Lestaurtinib' of Supplementary Table 1),run:Lestaurtinib_02438_R2,Plate:MR008",158 nM
